A selection: hits, their analogues and other compounds. The true share with any hit is near 3.5%.
ERa coact pot – enhances coactivator binding to human estrogen receptor alpha; P03372; TR-FRET ERalpha-LBD/SRC-Cy5 coactivator binding, 2 h; 100 = basal binding, no effect; coactivator binding (% of control), % at 25.6 µM; hit rate 1.3% among 86,000; AID 639; in the data active = activity above about 200%;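 note: binding measured in presence of low estradiol as agonist stimulus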
ERa SRC1 inh – blocks coactivator binding to human estrogen receptor alpha. TR-FRET ER-alpha LBD / SRC-1 peptide, estradiol-bound. AID 629. hit rate 1.7% among 86,000. inhibition, % at 25.6 µM; in the data active = inhibition above about 50%
MMP13 inh – MMP13 (human) collagenase inhibition; P45452; MMP-13 fTHP FRET cleavage, Mca fluorescence; inhibition, % at 4 µM; hit rate 0.07% among 65,000;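 active = inhibition above the mean of compound-free control plate wells plus 3 SD, cut at about 14% in these data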
MT1-MMP txn act – MT1-MMP promoter transcription activation. HT1080 MT1-MMP promoter luciferase reporter, luminescence, overnight; hits give high values. activation factor at 10 µM. hit rate 0.16% among 86,000. AID 750;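 active = activation factor of at least 2 for MT1-MMP transcription at 10 µM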
Smad3 FoxH1 inh – blocks human Smad3 binding to FoxH1 peptide. P84022. TR-FRET Smad3/Dy647-FoxH1 peptide binding, europium anti-His. inhibition, % at 25 µM. hit rate 0.29% among 88,000. AID 630;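 active = compounds that reduce the energy-transfer binding signal between the protein and its labelled peptide by more than half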
ERb SRC1 inh – blocks coactivator binding to human estrogen receptor beta | inhibition, % at 25.6 µM | hit rate 1.3% among 86,000 | TR-FRET ER-beta LBD / SRC1-Cy5 peptide binding; receptor agonist-loaded with 1 µM estradiol | Q92731;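 active = compounds whose percent inhibition of the receptor-coactivator binding signal exceeds about 50% in the single-dose screen, limit read from the data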
Target sequence (Q92731 whole entry, looked up, the tested form may be a part): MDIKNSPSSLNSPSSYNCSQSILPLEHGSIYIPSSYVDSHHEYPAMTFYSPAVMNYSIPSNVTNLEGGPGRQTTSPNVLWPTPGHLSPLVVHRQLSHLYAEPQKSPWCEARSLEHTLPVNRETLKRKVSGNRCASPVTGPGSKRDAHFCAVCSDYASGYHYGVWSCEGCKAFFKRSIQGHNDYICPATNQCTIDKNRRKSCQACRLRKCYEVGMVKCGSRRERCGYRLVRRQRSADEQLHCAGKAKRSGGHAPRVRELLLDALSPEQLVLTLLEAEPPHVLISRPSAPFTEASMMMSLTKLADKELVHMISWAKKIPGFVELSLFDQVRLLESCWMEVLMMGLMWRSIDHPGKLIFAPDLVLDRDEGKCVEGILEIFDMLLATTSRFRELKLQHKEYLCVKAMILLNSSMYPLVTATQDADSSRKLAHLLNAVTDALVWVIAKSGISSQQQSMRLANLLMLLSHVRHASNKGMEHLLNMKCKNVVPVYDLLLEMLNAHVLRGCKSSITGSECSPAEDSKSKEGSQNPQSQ
Hits are given with their value; i = inactive; nt = no result shown; [ ] = dose if it differs, or a comment.

SMILES | ERa coact pot | ERa SRC1 inh | MMP13 inh | MT1-MMP txn act | Smad3 FoxH1 inh | ERb SRC1 inh
COc1ccccc1OC1=NS(=O)(=O)c2ccccc21 | i | 77.8[fluorescence artefact?] | i | i | i | i
COc1nc(-c2ccccc2)ccc1-c1noc(-c2ccco2)n1 | 229 | i | i | i | i | i
O=C(OCc1cc(=O)n2c(n1)sc1ccccc12)c1ccc2c(=O)n3c(nc2c1)CCC3 | i | 79.0[fluorescence artefact?] | i | i | i | i
CCOC(=O)Cc1csc(NC(=O)CCCCCN2C(=O)c3cccc4cccc(c34)C2=O)n1 | i | 69[fluorescence artefact?] | nt | i | i | 58[fluorescence artefact?]
O=C(O)C1CCCCC1C(=O)Nc1cccc2ccccc12 (centres undefined) | i | i | nt | i | i | i
CCn1c2ccccc2c2cc(C3N=C(N)Nc4nc5ccccc5n43)ccc21 (centres undefined) | 277[fluorescence artefact?] | i | i | i | i | i
O=C(CSc1nnc(COc2ccccc2)n1Cc1ccco1)NCc1ccco1 | i | i | i | i | i | i
Cc1ccc(NC(=O)C(CC(C)C)NC(=O)C2CCC(C)CC2)nc1 (centres undefined) | i | i | nt | nt | i | i
COc1ccc(CNC(=O)c2cc3c(=O)n4ccccc4nc3n(Cc3cccnc3)c2=N)cc1 | i | 78[fluorescence artefact?] | i | i | i | i
Cn1cc(-c2nnc(-c3ccccc3)o2)c2ccccc21 | i | i | nt | 2.3 | i | i
Cc1ccc(-c2nnc(N3CCN(C(=O)CN4C(=O)c5ccccc5C4=O)CC3)c3ccccc23)cc1 | i | 58 | i | i | i | i
COc1ccccc1C=NC(CO)C(O)c1ccc([N+](=O)[O-])cc1 (centres undefined) | i | i | nt | i | i | i
Cc1ccc2ccc(C(Nc3ccccn3)c3ccccc3)c(O)c2n1 (centres undefined) | i | i | nt | nt | i | i
COc1ccccc1-c1cc(C(=O)NC(C)C)no1 | i | i | i | i | i | i
Fc1ccc(-c2nnc(-n3nnc4ccccc43)c3ccccc23)cc1 | i | 57.8 | nt | i | i | i
N#C/C(=C(\O)Cc1ccccc1)c1nc2ccccc2[nH]1 | 409[fluorescence artefact?] | i | nt | i | i | i
Cc1cc(C)c(S(=O)(=O)/N=C2\C=CC(=O)C(Cl)=C2)c(C)c1 | i | 70.4 | nt | i | i | 61.1
Cc1ccc(CN(Cc2cc3cc(C)ccc3[nH]c2=O)C(=O)N2CCOCC2)cc1 | 484 | i | i | i | i | i
CCOC(=O)N1CCN(C(c2cccc(OC)c2)c2sc3nc(C)nn3c2O)CC1 (centres undefined) | i | i | i | i | i | i
COc1cccc(C2C3=C(CC(C)(C)CC3=O)Nc3cc4c(cc32)OCO4)c1 (centres undefined) | i | i | nt | nt | i | i
CC1(C)CC(=O)C=C(NC2CCCCCC2)C1 | i | i | i | i | i | i
O=c1c2ccccc2c(C=NC2CCS(=O)(=O)C2)c(O)n1-c1ccccc1 (centres undefined) | i | i | i | i | i | i
COc1ccc(S(=O)(=O)NCCc2csc(-c3cccnc3)n2)cc1 | i | i | nt | nt | i | i
NC(=O)c1ccsc1NC(=O)c1ccc(S(=O)(=O)N2CCCCC2)cc1 | i | i | i | i | i | i
Cc1ccc(NC(=O)CS(=O)CC(=O)NC(C)CCc2ccco2)cc1Cl (centres undefined) | i | i | i | i | i | i
SMILES | ERa coact pot | ERa SRC1 inh | MMP13 inh | MT1-MMP txn act | Smad3 FoxH1 inh | ERb SRC1 inh
CCN1CCc2nc(NC(=O)Cc3ccc4c(c3)OCCO4)sc2C1 | i | 54 | i | i | i | i
CN(CCCCCC(=O)/C=N/O)Cc1ccccc1 | i | i | i | i | i | i
CCc1ccc(CNC(=O)c2cc3c(C)nc4ccccc4c3o2)cc1 | i | i | nt | nt | i | 60[fluorescence artefact?]
Cc1nc(N)sc1-c1csc(Nc2ccc(Cl)cn2)n1 | i | i | 16 | i | i | i
O=C(Oc1ccc2c(c1)OCC2=O)c1ccccc1 | i | i | i | i | i | 55
O=C(CSc1nnnn1-c1ccccc1)c1cc2ccccc2oc1=O | i | i | i | i | i | i
N#Cc1ccc(-c2ccc3c(c2)OCO3)nc1SCC(=O)OCc1ccccc1 | 246[fluorescence artefact?] | i | nt | i | i | i
CC(C)COC(=O)Nc1ccc(C(=O)O)cc1 | i | i | nt | i | i | i
Cc1nc2cc(-c3ccsc3-n3c(C)ccc3C)[nH]n2c(=O)c1Cl | i | 59 | nt | i | i | 64
COc1ccc2nc(-c3cccc(N)c3)[nH]c2c1 | i | i | nt | i | i | i
O=C(CSc1nc2c(sc3ccccc32)c(=O)n1Cc1ccccc1)NCC1CCCO1 (centres undefined) | i | i | nt | i | i | i
Cc1cc(C)cc(NC(=O)C2CCCN(c3nccc(C)n3)C2)c1 (centres undefined) | i | i | i | i | i | i
NC(=S)n1[nH]c(-c2ccc([N+](=O)[O-])cc2)c(N=Nc2ccc(O)cc2)c1=O | i | 92 | nt | i | i | i
Cc1cc(=O)oc2cc(OCC(=O)Nc3nnc(C(C)C)s3)ccc12 | 488 | i | nt | i | i | i
Cc1csc(SCC(=O)N2CCCC2)n1 | i | i | i | i | i | i
CN(C)c1ccc(O)c2c1CC1CC3[C@@H](N(C)C)C(=O)C(C(N)=O)=C(O)[C@]3(O)C(=O)C1=C2O (some centres undefined) | i | 98[fluorescence artefact?] | i | i | 55[fluorescence artefact?] | 100[fluorescence artefact?]
CC1CCc2c(sc3ncnc(SCC(=O)N4CCN(C(=O)c5ccco5)CC4)c23)C1 (centres undefined) | i | i | i | i | i | i
Nc1ccc(O)c(-c2nc3ccccc3s2)c1 | i | 98[fluorescence artefact?] | i | 2.1 | i | 64[fluorescence artefact?]
Cc1cccc(NC(=O)c2sc3nc(-c4ccc(F)cc4)cn3c2C)n1 | 839[fluorescence artefact?] | i | i | i | i | i
CN(c1ccc(O)cc1)c1nc(-c2ccccc2)cs1 | nt | nt | 20 | nt | nt | nt
CN(C)c1ccc(NC(=O)N2CCOCC2)cc1 | i | i | nt | i | i | 63.9[fluorescence artefact?]
Oc1ccc(Cc2nccc3cc(O)c(O)cc23)cc1O | nt | nt | nt | nt | 89 | nt
Cc1ccc(NC(=O)CSc2nnnn2-c2ccc3c(c2)OCO3)cc1C | 330 | 56[fluorescence artefact?] | nt | nt | i | i
COc1ccc(CN(C(=O)c2snc(C(N)=O)c2N)C(C(=O)NC(C)(C)C)c2ccco2)cc1 (centres undefined) | i | i | i | i | i | i
CCO/C=C1/C(=O)N(C(C)=O)c2ccccc21 | i | i | nt | i | i | i
SMILES | ERa coact pot | ERa SRC1 inh | MMP13 inh | MT1-MMP txn act | Smad3 FoxH1 inh | ERb SRC1 inh
Cc1cc2c(cc(C(=O)N3CCC(C(=O)N4CCCC4)CC3)n2Cc2c(F)cccc2Cl)o1 | i | i | nt | nt | i | i
COC(=O)c1[nH]c2cc(C)ccc2c1NC(=O)CN1CCCc2ccccc21 | nt | nt | i | 2.2 | nt | nt
CC(=O)Nc1ccc2nc(-c3cccs3)[nH]c2c1 | i | i | i | i | i | i
Cc1cc(N2CCN(C(=O)c3ccco3)CC2)n2nc(C)c(-c3ccc(Cl)cc3)c2n1 | 282 | 55[fluorescence artefact?] | i | i | i | 55[fluorescence artefact?]
N=c1c(C(=O)NCc2ccco2)cc2c(=O)n3ccccc3nc2n1Cc1ccccc1 | i | i | i | i | i | i
CCOc1ccc(C(=O)Nc2ccc(NC(=O)c3ccco3)c(Cl)c2)cc1Br | nt | nt | i | nt | nt | nt
COCCCn1c(=N)c(C(=O)NCc2ccc3c(c2)OCO3)cc2c(=O)n3ccccc3nc21 | i | i | i | i | i | i
